Screens as filed in PubChem BioAssay.
NOMO-1 viab = STK33 inhibitor candidate reducing NOMO-1 cell viability; NOMO-1 AML viability, CellTiter-Glo luminescence, 72 h; inhibition, % (test concentration not listed); actives 7.5% (n = 37,000); in the data active = inhibition above about 80%; inconclusive = no clear call, values can overlap the other calls
ROS inducer = raises reactive oxygen species in U2OS cancer cells | actives 2% (n = 46,000) | ROS induction (% of piperlongumine), % at 10 µM | U2OS ROS induction, H2DCF-DA fluorescence; in the data active = ROS induction above about 79%, passing the limit was not always enough; inconclusive = no clear call, values can overlap the other calls
Large screens that a line does not name were inactive. This excerpt belongs to a sample that is enriched for hits.

CC(C)NC(=O)N(C)C[C@H]1Oc2ccc(NC(=O)CCN3CCOCC3)cc2C(=O)N([C@@H](C)CO)C[C@@H]1C	none
COc1ccc(N=Cc2c(O)ccc3oc4c(c23)CCCC4)cc1	NOMO-1 viab 99
CNC[C@H]1Oc2c(NC(=O)Nc3ccc4c(c3)OCO4)cccc2C(=O)N([C@H](C)CO)C[C@@H]1C	none
COc1ccc(S(=O)(=O)N(C)C[C@@H]2Oc3ccc(NS(C)(=O)=O)cc3C(=O)N([C@H](C)CO)C[C@H]2C)cc1	none
O=C1O[C@H](c2ccccc2)[C@H](c2ccccc2)N2[C@H]1[C@@H](C(=O)O)[C@]1(C(=O)Nc3ccccc31)[C@H]2c1ccccc1OCCO	none (no result: NOMO-1 viab)
C[C@@H]1CN([C@@H](C)CO)C(=O)c2cccc(NS(=O)(=O)c3cn(C)cn3)c2O[C@@H]1CN(C)S(C)(=O)=O	none
O=S(=O)(NC1CCCCC1Sc1nnc(Nc2ccccc2)s1)c1ccccc1 (stereo not drawn)	none (no result: ROS inducer)
CCCNC(=O)Cn1nc(C)c2sc3ccccc3c2c1=O	none (no result: NOMO-1 viab)
O=C(O)c1cccc(NS(=O)(=O)c2cccc(S(=O)(=O)c3ccc(Cl)c(Cl)c3)c2)c1	none (no result: ROS inducer)
C[C@H]1CN([C@@H](C)CO)C(=O)c2cc(NC(=O)Cc3cn(C)c4ccccc34)ccc2O[C@@H]1CN(C)Cc1ccc(Oc2ccccc2)cc1	NOMO-1 viab 94.5, ROS inducer 134.2
C[C@@H]1CN([C@H](C)CO)C(=O)c2cc(NS(=O)(=O)c3ccc(F)cc3)ccc2O[C@@H]1CN(C)C	none
C[C@@H]1CCCCO[C@H](CN(C)Cc2ccc(C(F)(F)F)cc2)[C@@H](C)CN([C@H](C)CO)C(=O)c2cc(NS(=O)(=O)c3ccccc3)ccc2O1	NOMO-1 viab 95
C[C@H]1CN([C@@H](C)CO)C(=O)c2cccc(NC(=O)Nc3ccc4c(c3)OCO4)c2O[C@H]1CN(C)Cc1ccc2c(c1)OCO2	none
C[C@@H]1CN([C@@H](C)CO)C(=O)CCCn2nncc2CO[C@H]1CN(C)C(=O)c1ccc2ccn(C)c2c1	ROS inducer 94 (no result: NOMO-1 viab)
C=CCNC(=O)[C@@H]1[C@H]2C(=O)O[C@H](c3ccccc3)[C@H](c3ccccc3)N2[C@H](c2ccc(O)cc2)[C@@]12C(=O)N(C(=O)OCCOC)c1ccccc12	none (no result: NOMO-1 viab)
COc1ccc(NC(=O)Nc2ccc3c(c2)C(=O)N([C@@H](C)CO)C[C@H](C)[C@H](CN(C)Cc2ccc4c(c2)OCO4)O3)cc1	NOMO-1 viab 98.0
CCCCC(CC)C(=O)Nc1cc(OC)ccc1OC (stereo not drawn)	none (no result: NOMO-1 viab)
Oc1ccc2oc3c(c2c1/C=N/N1CCCCC1)CCCC3	none
COc1cc(OC)cc(-c2nnc(SCC(=O)Nc3ccc(I)cc3)o2)c1	NOMO-1 viab 90
CCCn1c2ccc(C)cc2c2nnc(SCCN3CCOCC3)nc21	ROS inducer 142
C[C@@H]1CN([C@@H](C)CO)C(=O)c2cccc(NS(=O)(=O)c3ccc(Cl)cc3)c2O[C@H]1CN(C)S(=O)(=O)c1cccs1	none
COc1ccc2c(c1)OCC(Cc1ccc(OC)c(OC(C)=O)c1)C2=O (stereo not drawn)	NOMO-1 viab 107.9
C[C@@H]1CN([C@H](C)CO)C(=O)Cc2cc(NC(=O)CCN3CCOCC3)ccc2O[C@@H]1CN(C)Cc1ccc(Oc2ccccc2)cc1	ROS inducer 87
COC(=O)/C=C1/C(=O)N/C(=N\c2nc(C)cc(C)n2)N1c1cccc(C)c1	ROS inducer 103
CC(C)(C)c1cc2oc3c(c2c(C=NCc2ccncc2)c1O)CCCC3	none
Cc1ccc(S(=O)(=O)N(C)C[C@@H]2Oc3c(NC(=O)CCCCCC(=O)Nc4ccccc4N)cccc3C(=O)N([C@@H](C)CO)C[C@H]2C)cc1	none
CCCCn1c(SCC(=O)NC2CCCC2)nc2c(sc3ccccc32)c1=O	none (no result: NOMO-1 viab)
COc1ccc(S(=O)(=O)N(C)C[C@@H]2Oc3ccc(NC(=O)Nc4ccc5c(c4)OCO5)cc3CC(=O)N([C@@H](C)CO)C[C@@H]2C)cc1	none
Cc1cc(C)nc(/N=C2\NC(=O)CC(C(=O)O)N2c2ccc(F)c(Cl)c2)n1 (stereo not drawn)	none
C[C@@H]1CN([C@H](C)CO)C(=O)Cc2cc(NC(=O)C3CC3)ccc2O[C@@H]1CN(C)Cc1ccc(Cl)c(Cl)c1	ROS inducer 163.8
CC(=O)O[C@@H]1CC2C(C)(C)C(=O)C=C[C@]2(C)C2CC[C@@]3(C)[C@H](c4ccoc4)OC(=O)[C@H]4O[C@]43[C@@]21C (stereo partly drawn)	none
C[C@@H]1CCCCO[C@@H](CN(C)Cc2ccccc2)[C@@H](C)CN([C@H](C)CO)C(=O)c2cc(NS(=O)(=O)c3ccccc3)ccc2O1	none
C[C@H]1CN([C@@H](C)CO)C(=O)Cc2cc(NS(=O)(=O)c3ccc(Cl)cc3)ccc2O[C@H]1CN(C)CC1CCCCC1	NOMO-1 viab 135.3
O=C(CSc1nc2ccccc2o1)NCCOC12CC3CC(CC(C3)C1)C2	none (no result: NOMO-1 viab)
O=C(c1ccc(O)cc1)N1Cc2ccccc2NC1=S	none
CC(C)NC(=O)Nc1ccc2c(c1)CC(=O)N([C@@H](C)CO)C[C@H](C)[C@@H](CN(C)Cc1ccc(C(=O)Nc3ccccc3N)cc1)O2	none
Cc1ccc(S(=O)(=O)N(C)C[C@@H]2Oc3ccc(NC(=O)NC4CCCCC4)cc3CC(=O)N([C@@H](C)CO)C[C@@H]2C)cc1	NOMO-1 viab 116
C[C@@H]1CN([C@@H](C)CO)C(=O)c2cc(NC(=O)Nc3ccc(C(F)(F)F)cc3)ccc2O[C@@H]1CN(C)C(=O)Nc1ccc(C(F)(F)F)cc1	NOMO-1 viab 113.6
C[C@@H]1CN([C@@H](C)CO)C(=O)c2cc(NC(=O)CCC(F)(F)F)ccc2O[C@H]1CN(C)Cc1ccc(C(F)(F)F)cc1	ROS inducer inconclusive
C[C@H]1CN([C@@H](C)CO)C(=O)c2cc(NC(=O)Nc3cccc4ccccc34)ccc2O[C@H]1CN(C)Cc1ccccc1	none
Cc1ccc(NC(=O)Cn2nc([N+](=O)[O-])cc2C)cc1	none (no result: ROS inducer)
COC(=O)c1cccc(NC(=O)CSc2nnc(-c3cc(OC)cc(OC)c3)o2)c1	none
CCOC(=O)c1cnc(SCC(=O)Nc2ccc(F)c(F)c2F)nc1N	none
COC(=O)CN1C(=O)/C(=C\c2ccc(O)cc2)SC1=S	none (no result: NOMO-1 viab)
O=C(N/N=C/c1ccccc1Br)c1ccccn1	none (no result: NOMO-1 viab)
COc1cccc2c1C(=O)c1c(O)c3c(c(O)c1C2=O)C[C@@](O)(C(C)=O)C[C@@H]3O[C@H]1C[C@H](N)[C@H](O)[C@H](C)O1	NOMO-1 viab 121, ROS inducer 141
c1ccc2c(c1)[nH]c1nc(SCCN3CCOCC3)nnc12	none
CO[C@@H]1C=C[C@@]23c4cc5c(cc4CN(CC2O)[C@H]3C1)OCO5 (stereo partly drawn)	NOMO-1 viab 113
C[C@H]1CN([C@@H](C)CO)C(=O)Cc2cc(NC(=O)Nc3ccccc3)ccc2O[C@H]1CN(C)S(=O)(=O)c1ccc(Cl)cc1	NOMO-1 viab 113
Cc1c(Br)c([N+](=O)[O-])nn1C(C)C(=O)NCc1ccco1 (stereo not drawn)	none
Cc1ccc(NC(=O)CCN2C(=O)c3ccccc3C2=O)cc1[N+](=O)[O-]	none (no result: ROS inducer)
C[C@H]1CN([C@@H](C)CO)C(=O)Cc2cc(NC(=O)Nc3ccc4c(c3)OCO4)ccc2O[C@H]1CN(C)S(=O)(=O)c1ccccc1	NOMO-1 viab 128
C[C@H](CO)N1C[C@H](C)[C@@H](CN(C)Cc2ccc3c(c2)OCO3)Oc2ccc(NC(=O)Nc3ccccc3)cc2C1=O	none
C[C@@H]1CN([C@@H](C)CO)C(=O)Cc2cc(NC(=O)CCCCCC(=O)Nc3ccccc3N)ccc2O[C@@H]1CN(C)Cc1ccc(-c2ccccc2)cc1	NOMO-1 viab 141.7
C[C@@H]1CN([C@H](C)CO)C(=O)c2cc(NC(=O)C3CC3)ccc2O[C@H]1CN(C)S(=O)(=O)c1ccc(Cl)cc1	none
Cc1noc(C)c1S(=O)(=O)N(C)C[C@@H]1Oc2c(NS(=O)(=O)c3cccs3)cccc2C(=O)N([C@H](C)CO)C[C@@H]1C	none
C[C@H]1CN([C@@H](C)CO)C(=O)c2cccc(NC(=O)Nc3ccc4c(c3)OCO4)c2O[C@@H]1CN(C)Cc1ccc(Cl)c(Cl)c1	NOMO-1 viab 90.6
